High-throughput results deposited in PubChem BioAssay by National Center for Advancing Translational Sciences (NCATS).
NS1 function inh: qHTS Assay for Inhibitors of Influenza NS1 Protein Function; Potency, µM (titrated, usually from 46.1 µM), for the others: at the highest dose activity, positive = more growth; 0.4% of 270,000 active; AID 2326, 2010; calls by dose curve; further: potency means the concentration at half of the fitted maximal effect; actives are rising curves; nearly all actives have a fitted effect of over 50% in size
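In this qHTS, NS1 from influenza A is expressed in budding yeast, where it slows growth. Cells are switched from glucose to 2% galactose medium (pH 6.0, -URA), treated with compound, and growth recovery is read at OD600.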
Cycloheximide cs: Cycloheximide Counterscreen for Small Molecule Inhibitors of Shiga Toxin | 12% of 300,000 active | cell reporter, cycloheximide protein synthesis inhibition counterscreen | AID 2314, 2010 | max response, %; in the data active means max response mostly above about 13%, no sharp cut-off; inactive means mostly below about 14%; further: read at 38.3 µM for the half of the compounds with a filed dose; 0% is about no effect
Pf growth 96h: Primary qHTS for delayed death inhibitors of the malarial parasite plastid, 96 hour incubation; 6.9% of 320,000 active; P. falciparum luciferase reporter growth, 96 h; Potency, µM (series often up to 28.7 µM), inactives show top-dose activity change, negative = inhibition, actives largely listed as inhibitors; AID 504834, 2011; further: potency means the concentration at half of the fitted maximal effect; on the % scale 0 is the no-effect control and ±100 the full control effect
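Readout is luminescence from an integrated firefly luciferase in P. falciparum. Red cells, 2% hematocrit and 0.05% parasitemia final, were cultured with compound through two parasite generations (96 hours) at 37 C, 5% CO2.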
Sm TGR inh: qHTS Assay for the Inhibitors of Schistosoma Mansoni Peroxiredoxins; AID 485364, 2010; Potency, µM (highest dose often 114 µM), without a hit: at the highest dose activity change, negative = inhibition, actives largely listed as inhibitors; purified TGR, DTNB reduction, TNB absorbance 405 nm; 3% of 360,000 active; further: potency means the concentration at half of the fitted maximal effect; on the % scale 0 is the no-effect control and ±100 the full control effect; nearly all actives have a fitted effect of over 60% in size
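Kinetic colorimetric format: TGR-catalysed, NADPH-driven DTNB reduction monitored via TNB absorbance. Enzyme dispensed at 20 nM; compound exposure 15 min at room temperature before reaction start.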
Shiga inhibitor: A qHTS for Small Molecule Inhibitors of Shiga Toxin | inhibition, % at 38.7 µM | Vero cells, Shiga toxin protein synthesis inhibition reporter | 9.2% of 290,000 active; in the data active means inhibition mostly above about 28%, no sharp cut-off; inactive means mostly below about 43%; further: 0% is about no effect
Pf growth 48h: Primary qHTS for delayed death inhibitors of the malarial parasite plastid, 48 hour incubation; P. falciparum luciferase growth in erythrocytes, 48 h; Potency, µM (top dose mostly 28.7 µM), without a hit: at the top dose activity change, negative = inhibition, actives largely listed as inhibitors; 5.9% of 310,000 active; further: potency means the concentration at half of the fitted maximal effect; on the % scale 0 is the no-effect control and ±100 the full control effect
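Firefly luciferase activity from engineered P. falciparum reports growth; inhibitors lower the luminescent signal. Cultures contained 2% hematocrit erythrocytes at 0.1% final parasitemia.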
Active calls of the source: *; i = inactive; ? = inconclusive; nt = no result shown; [ ] = dose if it differs, or a comment. An excerpt weighted towards active compounds, which were near 21% of everything screened. Unless noted, the call rests on the fitted dose curve; in most records, active means well fitted curve in the direction sought with a large enough effect; inconclusive means small, poorly fitted or top-dose-only effect, or another doubt; inactive means no such curve, though single readings can be large; an effect the other way counts as inactive or inconclusive.

SMILES	NS1 function inh	Cycloheximide cs	Pf growth 96h	Sm TGR inh	Shiga inhibitor	Pf growth 48h
CCOCCCNC(=S)N1C2CCC1CC(NC(=O)NC1CCCCC1)C2 (stereo not drawn)	-4%	0	8%	1%	-4	?
COc1ccc(CCNC(=O)C2CCC(=O)N(CCc3ccc(OC)cc3)C2)cc1 (stereo not drawn)	-3%	16	1%	1%	23	12%
CCN(CC)C(=O)c1sc2c(c1C)c(=O)n(Cc1ccccc1)c(=O)n2Cc1c(C)cc(C)cc1C	nt	nt	nt	6%	nt	nt
CCCC[C@H](NC(=O)[C@@H]1CCCN1C(=O)[C@H]1CCCN1C(=O)[C@H](Cc1ccccc1)NC(=O)[C@@H](Cc1c[nH]c2ccccc12)NC(=O)[C@H](C)NC(=O)[C@H](CCCN=C(N)N)NC(=O)OC(C)(C)C)C(N)=O	nt	-1	nt	nt	34	nt
CCCc1nc(-c2ccc(-c3ccc(F)cc3)cc2)no1	-11%	18*	?	2%[11.4 µM]	29	nt
Cn1c(CC(=O)Nc2ccccc2)nnc1SCC(=O)NC1=NCCS1	9%	-6	2.6µM*	6%	-11	-1%
CCn1c(C)nc2cc(C(=O)NNC(=S)Nc3ccccc3Cl)ccc21	-1%	40*	i	-3%	51*	84%
CC(=O)NC(=O)NC1OC(=O)C(Cl)=C1Cl (stereo not drawn)	9%	3	34%	3.5µM*	19	?
O=C(Nc1nc(-c2ccc(S(=O)(=O)N3CCCCCC3)cc2)cs1)c1ccccc1	13%	-5	1%	1%	-4	nt
COC(=O)c1cc(NC(=O)Nc2ccccc2)ccc1Cl	-10%	41*	?	20%	92*	54%
c1ccc(Nc2cccc(Nc3ccccc3)c2)cc1	-2%	44*	?	35µM*	78*	10%
CC(CCN)(CCN)[N+](=O)[O-]	-4%	nt	nt	nt	nt	nt
CCN(CC)CCn1c2ccccc2c2nc3ccccc3nc21	-25%	44*	20%	50µM*	53*	-2%
CCOC(=O)c1[nH]c(=O)[nH]c1COC(=O)c1cc2ccccc2o1	5%	-2	-17%	4.5µM*	-13	2%
O=C(Nc1ccc2c(c1)OCCO2)N1CCN(c2ccccc2)CC1	-10%	20*	45%	-1%	47*	38%
CNC(=O)Nc1ccc2nc(C)sc2c1	-2%	16*	-3%	2%	18	50%
Cn1ccc(NC(=O)Nc2cccc([N+](=O)[O-])c2)n1	-3%	23*	-2%[5.75 µM]	3%	39*	?
Cn1nc(C(=O)Nc2ccc(F)c(Cl)c2)c2c1-c1ccccc1S(=O)(=O)C2	nt	nt	nt	-1%	nt	nt
CN(Cc1ccccc1)CC(O)COc1ccc(CNCCCOc2cccnc2)cc1 (stereo not drawn)	8%	-3	?	-31%	-14	2.1µM*
Cc1nn2c(-c3ccncc3)ccnc2c1Cl	nt	-4	-3%	17%	5	?
CCCCCCCCCCC(=O)Nc1cccnc1	-9%	-2	42%	9%	-3	18%
Cc1ccnc(NC(=O)c2ccc3[nH]c(=O)c(=O)[nH]c3c2)c1	0%	10	64%	-1%	-3	24%
O=C(Nc1cccc(OC(=O)N2CCOCC2)c1)N1CCOCC1	0%	-2	18%	-8%	-11	-2%
CC1CC(=O)N(c2ccc(NCCc3ccccc3)c([N+](=O)[O-])c2)C1=O (stereo not drawn)	nt	31*	18%	0%	68*	19%
Cc1csc(NC(=O)c2cc3c(s2)CCC3)n1	-3%	64*	170%	-2%	86*	159%
SMILES	NS1 function inh	Cycloheximide cs	Pf growth 96h	Sm TGR inh	Shiga inhibitor	Pf growth 48h
COc1ccc(CN2CCN(C(=O)c3ccc(S(=O)(=O)NCc4ccco4)cc3)CC2)cc1	nt	nt	-2%	-1%	nt	?
CC(C)=CC(=O)N1CC[C@@H](N2CCN(c3ccccc3F)CC2)[C@H](O)C1	18%	-3	?	-16%	-16	-15%
Cn1c(=O)c2c(ncn2CC(=O)N/N=C/C(Cl)=C/c2ccccc2)n(C)c1=O	2%	-1	43%	-2%	-8	17%
CCn1c(C)nc2cc(C(=O)NNC(=O)c3ccc(Cl)nc3)ccc21	nt	5	83%	8%	12	42%
CCOC(=O)c1c(C)c(-c2ccccc2)n(CC(=O)NCCCN(CC)CC)c1C	nt	-6	172%	4%	-6	-9%
O=C(O)CSc1nc2ccccc2n1-c1ccccc1	-2%	8	-24%	1%	-10	5%
